From PubChem BioAssay (NCI)
The panel holds about 79,000 compounds, 15% with a hit somewhere; the sample as a whole holds those more often. Cut-off read from the data, not from the text of the source: active = growth inhibition above about 70%; inactive = the rest.

What was measured:
[1] = NCI Yeast Anticancer Drug Screen. Data for the rad50 strain (AID 155);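 note: 0% = growth of vehicle-only cultures of the same strain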; settings: S. cerevisiae rad50 strain growth inhibition; at 50.0 µM; stronger effect = higher value
In short: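 Genetically altered yeast (DNA repair pathway); compound treatment; growth inhibition vs vehicle ctrl.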

[2] = NCI Yeast Anticancer Drug Screen. Data for the mec2-1 strain (AID 157); settings: S. cerevisiae mec2-1 strain, at 50.0 µM, stronger effect = higher value
In short: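 Cells of the genetically defined mec2-1 yeast strain are incubated with test compound. Inhibition of growth is calculated against vehicle-treated controls.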

[3] = NCI Yeast Anticancer Drug Screen. Data for the sgs1 mgt1 strain (AID 161);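 note: 0% = growth of cultures given vehicle only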; settings: S. cerevisiae sgs1 mgt1 strain, at 50.0 µM, stronger effect = higher value
In short: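 Test agents were incubated with a DNA-repair-mutant yeast strain. Growth was then read and compared against vehicle-treated controls.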

[4] = NCI Yeast Anticancer Drug Screen. Data for the cln2 rad14 strain (AID 165);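 note: 0% = growth equal to vehicle treated cultures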; settings: S. cerevisiae cln2 rad14 strain, at 50.0 µM, stronger effect = higher value
In short: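 The screen exposed genetically defined yeast (cln2 rad14) to test compounds and scored growth inhibition relative to vehicle-treated controls.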

[5] = NCI Yeast Anticancer Drug Screen. Data for the bub3 strain (AID 167); settings: S. cerevisiae bub3 mutant strain, at 50.0 µM, stronger effect = higher value
In short: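 Yeast carrying a defined mutation is treated with each compound, and growth is compared with that of vehicle-exposed cells to give inhibition.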

[6] = NCI Yeast Anticancer Drug Screen. Data for the mlh1 rad18 strain (AID 175); settings: S. cerevisiae mlh1 rad18 strain growth inhibition; at 50.0 µM; stronger effect = higher value
In short: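 Compound-treated yeast growth, normalised to vehicle controls. Strain bears defined DNA repair mutations.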

Measured: growth inhibition

CC1CCC2(C)OC1OC2CN (stereo unspecified)
inactive: [1] 1.15% | [2] 2.85% | [3] -2.2% | [4] -0.55% | [5] 0.3% | [6] -4.65%

Oc1ccccc1CNCCNCc1ccccc1O
inactive: [1] -12.2% | [2] -14.1% | [3] 1.6% | [4] 17.6% | [5] -4.5% | [6] -36.2%

COc1cc(C2c3cc4c(cc3OC(NC3CCCCC3)C2C)OCO4)cc(OC)c1OC (stereo unspecified)
inactive: [1] -0.35% | [2] -9.4% | [3] -2.4% | [4] 27.8% | [5] 24.6% | [6] -20.9%

CCCCCSC
inactive: [1] 21% | [2] -12.1% | [3] 11.2% | [4] 10.1% | [5] 7.9% | [6] 28.6%

CCCn1c(=O)n(C)c(=O)c2c1ncn2C
inactive: [1] -5.15% | [2] -2.25% | [3] 13.2% | [4] -28.1% | [5] 4.1% | [6] 13.5%

CC(C)(C)[Si](C)(C)OCC1OC(n2cc(I)c(=O)[nH]c2=O)C(O[Si](C)(C)C(C)(C)C)C1O[Si](C)(C)C(C)(C)C (stereo unspecified)
inactive: [1] -19.2% | [2] -16% | [3] -18.2% | [4] 14.8% | [5] 11.9% | [6] -33.5%

CNc1nc2c(s1)c1c(O)c3c(O)c(C)c4c(c32)C(=O)C(C)(O/C=C/C(OC)C(C)C(OC(C)=O)C(C)C(O)C(C)C(O)C(C)/C=C/C=C(/C)C(=O)N1)O4 (stereo unspecified)
inactive: [1] 14.1% | [2] 13.8% | [3] 9.1% | [4] 9.7% | [5] 21.2% | [6] 20.5%

O=C(O)c1ccc(S(=O)(=O)c2ccccc2[N+](=O)[O-])cc1
inactive: [1] -12.9% | [2] -10.3% | [3] -35.8% | [4] -19% | [5] -12.1% | [6] -38.6%

CCC1(c2ccc(N3C(=O)c4cc(OC)c(OC)cc4C3=O)cc2)CCC(=O)NC1=O (stereo unspecified)
inactive: [1] -6.25% | [2] 7.65% | [3] -7.25% | [4] -16.1% | [5] -16% | [6] -32.8%

CC(C)Cc1cnc(CC(C)C)c(=O)[nH]1
inactive: [1] -13.6% | [2] -44.6% | [3] -28.1% | [4] 10.8% | [5] -40.2% | [6] -25.9%

CCC(CC)C(=O)NC(O)C(Cl)(Cl)C(C)Cl (stereo unspecified)
inactive: [1] 3.8% | [2] 27.1% | [3] 0.55% | [4] 20.3% | [5] 6.65% | [6] 14.6%

CCC(C)NS(=O)(=O)c1ccc(Cl)cc1 (stereo unspecified)
inactive: [1] 18.4% | [2] 9.55% | [3] 6.45% | [4] 8.6% | [5] 5.85% | [6] 3.7%

CC(=O)Nc1ccc(F)cc1
inactive: [1] -38.3% | [2] -25.7% | [3] -5.3% | [4] 4% | [5] -19.5% | [6] -13.1%

COC1/C=C\OC2(C)Oc3c(C)c(O)c4c(O)c(c5[nH]cnc5c4c3C2=O)NC(=O)/C(C)=C\C=C\C(C)C(O)C(C)C(O)C(C)C(OC(C)=O)C1C (stereo unspecified)
inactive: [1] 12.1% | [2] 3.8% | [3] 24% | [4] 28.2% | [5] 17.1% | [6] 21.4%

CCOC(=O)C1=C(NC(C)(C)C)OCC1=O
inactive: [1] -10.7% | [2] -17.9% | [3] -2.2% | [4] 3.1% | [5] -16.6% | [6] 16.1%

NCCCCCCN
inactive: [1] -50.6% | [2] -6.05% | [3] -36.6% | [4] -46.8% | [5] -45.5% | [6] -65%

CC1=CCC(=O)O1
inactive: [1] 2.15% | [2] 8.2% | [3] -1.7% | [4] 12.2% | [5] -7.75% | [6] 15.3%

CCOC(=O)C(C(=O)CC(C)C)C(C)C (stereo unspecified)
inactive: [1] -15.9% | [2] -25.2% | [3] 1.1% | [4] -30.4% | [5] 2.95% | [6] -5.7%

CC(=O)Nc1ccc(S(=O)(=O)Nc2cc(Cl)cc(Cl)c2)cc1
inactive: [1] 15.7% | [2] -10.2% | [3] -0.05% | [4] 8.75% | [5] 2.1% | [6] -7.1%

Cc1nc(-c2ccccc2)cc2c1c(=O)oc1ccccc12
inactive: [1] -14.7% | [2] -30.6% | [3] 4% | [4] 6.3% | [5] -5.4% | [6] -8.55%

C=CCNC(=S)/N=C/C(C(=O)Nc1ccc(Cl)cc1)=C(\C)O
inactive: [1] -34.1% | [2] -10.1% | [3] -30.2% | [4] 6.6% | [5] -16.8% | [6] -12.8%

Cn1c([N+](=O)[O-])cnc1COS(=O)(=O)c1cccnc1
inactive: [1] 6.05% | [2] -9.15% | [3] 25.8% | [4] 11.1% | [5] 16.8% | [6] 15.6%

CC(C)=C1CCC/C1=N\Nc1ccc([N+](=O)[O-])cc1[N+](=O)[O-]
inactive: [1] -5.9% | [2] -1.35% | [3] 0.15% | [4] -25.8% | [5] 4.6% | [6] -8.75%

NC(=O)NC(=O)OCC(F)(F)C(F)(F)C(F)(F)C(F)(F)C(F)(F)C(F)(F)C(F)(F)F
inactive: [1] 45.8% | [2] 9.9% | [3] 31.4% | [4] 15.6% | [5] -0.45% | [6] 6.85%

COc1ccccc1CC(C)N1CCCC1c1ccccc1 (stereo unspecified)
inactive: [1] -12.1% | [2] -6.8% | [3] -0.9% | [4] -41.6% | [5] 4.65% | [6] 3.4%

O=C(O)c1ccccc1CC(Cc1ccc2c(c1)CCC2)C(=O)O (stereo unspecified)
inactive: [1] -7.55% | [2] -2.25% | [3] -37% | [4] -5.15% | [5] -17.6% | [6] -6%

O=C(c1ccccc1)c1cccc2cccc(C(=O)c3ccccc3)c12
inactive: [1] 3.2% | [2] 11.7% | [3] -7.7% | [4] 6% | [5] 6.45% | [6] -27.6%

NC(=O)C(=O)c1cc(Cl)c(Cl)c(Cl)c1Cl
inactive: [1] -12.3% | [2] -13.5% | [3] 12.4% | [4] -9% | [5] -5.15% | [6] -4.15%

O=c1c(-c2ccccc2)c(O)on1/C=C1/C=CC=N1
inactive: [1] -8.6% | [2] -25.2% | [3] 3.5% | [4] 3.8% | [5] 7.2% | [6] 1.5%

O=S(=O)(O)c1ccc(S)cc1
inactive: [1] 2.7% | [2] 1.55% | [3] 16.7% | [4] -6.5% | [5] -31% | [6] 1.6%

O=c1[nH]cnc2c1ncn2C1CCC(CO)O1 (stereo unspecified)
inactive: [1] -11% | [2] 14.6% | [3] 11.3% | [4] -0.1% | [5] 1.85% | [6] -8.85%

CCCCC1(CCS)C(=O)NC(=Nc2ccccc2)NC1=O (stereo unspecified)
inactive: [1] -0.95% | [2] -3.95% | [3] 11.8% | [4] -37.3% | [5] 22.7% | [6] -11.8%

O=c1c2c(nc3n1CCC3)OC(c1ccccc1)C2 (stereo unspecified)
inactive: [1] 0.4% | [2] 4.3% | [3] -5.9% | [4] -44.8% | [5] -2.95% | [6] 12.6%

O=C(NNC(=S)S)c1ccncc1
inactive: [1] 7.5% | [2] 2.4% | [3] -1.2% | [4] -8.95% | [5] 11.7% | [6] 21.9%

N#Cc1cccc(O)c1
inactive: [1] -3.45% | [2] -10.7% | [3] -2.45% | [4] 20.1% | [5] 13.7% | [6] 12%

COc1c2c(cc3c1C(=O)Cc1ccc4c(c1CN(C)CC3)OCO4)OCO2
inactive: [1] 7.15% | [2] -3.4% | [3] -1.15% | [4] 24.4% | [5] 8.95% | [6] 7.25%

O=C1c2ccccc2-c2cc(F)ccc21
inactive: [1] 18.3% | [2] -10.4% | [3] -7.4% | [4] -6.25% | [5] 17.6% | [6] -0.1%

CCOC(=O)c1ccc(CSc2ccc(N)cc2)c([N+](=O)[O-])c1
inactive: [1] -0.6% | [2] 7.15% | [3] 17.4% | [4] 11.4% | [5] 2.3% | [6] 20.2%

CC(=O)OCCOC(=O)Nc1ccccc1
inactive: [1] 0.05% | [2] -14.5% | [3] -13.9% | [4] -22.2% | [5] -2.55% | [6] -4.85%

COc1ccccc1NC(=O)/C(=C/C1CC(=O)NC1=S)C(C)=O (stereo unspecified)
inactive: [1] -18.6% | [2] -9.4% | [3] -18.6% | [4] 15.5% | [5] 12% | [6] -7.4%

Nc1ccc2c(c1)C(=O)c1c(F)c(F)c(F)c(F)c1-2
inactive: [1] 16.6% | [2] -0.9% | [3] -10.7% | [4] -13.2% | [5] 4.85% | [6] 11.9%
